# In the supplement of paper PMC10981050:
# Where a name gives a salt, the structure may show the parent alone.
# Tested on: MOLM14
# Experiment: cell viability relative to vehicle control; higher = less cytotoxic
# Conditions: 10 µM; SRSF2 genotype: SRSF2 wt/wt
# Procedure, shortened: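 Mutant clones made by CRISPR editing and their isogenic wild-type counterparts, from four leukaemia lines, were exposed to a single 10 µM dose of each library compound for 48 h. The supernatant was then removed and CellTiter-Glo luminescence was read. Viability was reported as percent of the on-plate vehicle control.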
row,SMILES,cell viability
1,CO[C@H]1/C=C/O[C@@]2(C)Oc3c(C)c(O)c4c(O)c(c(/C=N/N5CCN(C6CCCC6)CC5)c(O)c4c3C2=O)NC(=O)/C(C)=C\C=C\[C@H](C)[C@H](O)[C@@H](C)[C@@H](O)[C@@H](C)[C@H](OC(C)=O)[C@@H]1C [Rifapentine],67%
2,O=C1NC(=O)/C(=C/c2ccc3c(c2)OC(F)(F)O3)S1,101%
3,CCOC(=O)c1ccc(N)cc1 [Benzocaine],92.4%
4,Cn1nc(C(C)(C)C)cc1C(=O)N[C@@H](Cc1cccc(Cl)c1)C(=O)NCC#N [Cathepsin Inhibitor 1],98.4%
5,Cc1c(C(=O)Nc2ccc(N3CCC(N4CCOCC4)CC3)c(C#N)c2)cnn1-c1ccc(Cl)cc1,1.97%
6,CCOC(=O)[C@H](CCc1ccccc1)N[C@@H](C)C(=O)N(CC(=O)O)C1Cc2ccccc2C1 [Delapril Hydrochloride],90.7%
7,CC1(C)[C@@H](O[C@H]2O[C@H](C(=O)O)[C@@H](O)[C@H](O)[C@H]2O[C@@H]2O[C@H](C(=O)O)[C@@H](O)[C@H](O)[C@H]2O)CC[C@]2(C)[C@H]3C(=O)C=C4[C@@H]5C[C@@](C)(C(=O)O)CC[C@]5(C)CC[C@@]4(C)[C@]3(C)CC[C@@H]12 [Ammonium Glycyrrhizate],98.9%
8,"CCNC(=O)c1noc(-c2cc(C(C)C)c(O)cc2O)c1-c1ccc(CN2CCOCC2)cc1 [Luminespib (AUY-922, NVP-AUY922)]",1.31%
9,C=CCc1cc(OC)c(O)c(C(=O)NCCO)c1 [Alibendol],102%
10,CN1CCN(Cc2ccc(Nc3ncc(Cl)c(Nc4ccccc4S(=O)(=O)N(C)C)n3)cc2)CC1,0.64%
11,CC(C[N+](C)(C)C)OC(N)=O (stereo not given) [Bethanechol chloride],109%
12,CC1=CC(=O)[C@@H]2C[C@H]1C2(C)C [(-)-Verbenone],95.7%
13,C[C@@H](Nc1cc(F)cc(F)c1)c1cc(C(=O)N(C)C)cc2c(=O)cc(N3CCOCC3)oc12,51.1%
14,Cc1nc2cccc(N)c2c(=O)n1C1CCC(=O)NC1=O (stereo not given) [Avadomide(CC-122)],98.2%
15,CN1Cc2c(ccc3c2OCO3)[C@@]2(C)[C@@H](O)Cc3cc4c(cc3[C@@H]12)OCO4 [Corynoline],3.23%
16,COc1ccc(Oc2cc(NCCC(F)(F)F)c3ncc(-c4ccc(C(=O)NC5CC5)c(C)c4)n3n2)c(F)c1F,42.6%
17,O=[N+]([O-])c1ccc(Sc2cccc[n+]2[O-])c2nonc12,0.25%
18,CC(=O)N1CCN(c2ccc(NC(=O)Cc3cnc(-c4ccnc(F)c4)c(C)c3)nc2)CC1,86.7%
19,C[C@@H]1CC[C@H]2C(C)(C)[C@H]3C[C@@]12CC[C@@]3(C)O [Cedrol],104%
20,CNC(=O)c1ccc(N2C(=S)N(c3cnc(C#N)c(C(F)(F)F)c3)C(=O)C23CCC3)cc1F,109%

row,SMILES,cell viability
1,C=C1[C@@H]2CC[C@@H](C2)C1(C)C [Camphene],108%
2,CCCCCCCCC(=O)O [Nonanoic acid],102%
3,CC1(C)S[C@@H]2[C@H](NC(=O)[C@H](NC(=O)N3CCNC3=O)c3ccccc3)C(=O)N2[C@H]1C(=O)O [Azlocillin sodium salt],88.6%
4,COc1cc2ncnc(Nc3ccc(F)c(Cl)c3)c2cc1NC(=O)/C=C/CN1CCCCC1,54.4%
5,O=C1NS(=O)(=O)c2ccccc21 [Saccharin],96.6%
6,CNC(=O)c1cnn(-c2nc(N)c3ncn([C@@H]4O[C@H](CO)[C@@H](O)[C@H]4O)c3n2)c1 [Regadenoson],103%
7,CCCc1cc(C(N)=S)ccn1 [Protionamide (Prothionamide)],102%
8,O=C(c1ccc(Oc2ccccc2)cc1Cl)c1c[nH]c2ncnc(N[C@@H]3CC[C@@H](CO)OC3)c12,17%
9,C=CC(=O)Nc1cc(Nc2nccc(-c3cn(C)c4ccccc34)n2)c(OC)cc1N(C)CCN(C)C,0.44%
10,CC(=O)Oc1c(C)c(C)c2c(c1C)CCC(C)(CCC[C@H](C)CCC[C@H](C)CCCC(C)C)O2 (stereo not given in full) [Vitamin E Acetate],106%
11,C=CC(=O)Nc1ccc2ncnc(Nc3cccc(Br)c3)c2c1,81.3%
12,CC1(C)O[C@H]1COc1c2ccoc2cc2oc(=O)ccc12 [Oxypeucedanin],101%
13,Cc1nc2ccc(NC(=O)Nc3ccnc4cccnc34)cc2o1,107%
14,O=C(COc1ccc(C(=O)c2ccccc2)cc1)NC1CCN(Cc2ccccc2)CC1 [Adiporon],77.2%
15,CS(=O)(=O)Nc1cc2occ(NC=O)c(=O)c2cc1Oc1ccccc1 [Iguratimod],108%
16,Cc1ccnc(NS(=O)(=O)c2ccc(N)cc2)n1 [Sulfamerazine],107%
17,CC(=CCNc1ncnc2nc[nH]c12)CO [Trans-Zeatin],103%
18,CCCC(CCC)C(=O)O [Valproic acid sodium salt (Sodium valproate)],93.7%
19,C[C@]1(COc2ccc(N3CCC(Oc4ccc(OC(F)(F)F)cc4)CC3)cc2)Cn2cc([N+](=O)[O-])nc2O1 [Delamanid],101%
20,COc1ccc(CCC(=O)Nc2nc3ccc(Cl)cc3s2)cc1OC,97.8%
